Reference: PubChem BioAssay (Tox21)
Inconclusive results are not listed. Calls of active or inactive are those of the source. Unless noted, calls come from the whole dose curve.

molecular target: Nuclear receptor ROR-gamma (Homo sapiens) (UniProt P51449); experiment: qHTS assay to identify small molecule antagonists of the retinoid-related orphan receptor gamma (ROR-gamma) signaling pathway (AID 1159521; active = well fitted inhibition curve with a large enough effect in the repeat runs;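 note: CHO cells with doxycycline inducible ROR-gamma driving an RORE luciferase reporter; top concentration of the series differs between compounds; % is set by controls: 0 for no effect and ±100 for the full control effect; nearly all actives have a fitted effect of over 50% in size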); conditions: Tet-on RORgamma CHO cells, RORE-luciferase, 16 h; series mostly up to 92.4 µM
Method in brief: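 Decreased RORE-driven luciferase luminescence indicates antagonism. Tet-on RORγ CHO cells received compound, then 1 uM final doxycycline 2 h later; signal read after 16 h incubation.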

| SMILES | outcome | activity change, negative = inhibition |
| --- | --- | --- |
| NS(=O)(=O)c1ccccc1OC(F)(F)F | inactive | – |
| C[C@@H]1C[C@H]2[C@@H]3C[C@H](F)C4=CC(=O)C=C[C@]4(C)[C@@]3(F)[C@@H](O)C[C@]2(C)[C@@]1(O)C(=O)CO | inactive | – |
| COCCOCCOCCOC | inactive | – |
| BrC/C=C/CBr | – | -16.8% [at 19 µM] (inactive) |
| C[N+](C)(C)CC(O)CCl (centres undefined) | inactive | – |
| CCCCCCCCCCCCC | inactive | – |
| CC(=O)N1CCN(c2ccc(O)cc2)CC1 | inactive | – |
| O=S(=O)(O)CCO | inactive | – |
| Nc1nc(=O)n([C@@H]2O[C@H](CO)[C@@H](O)[C@@H]2F)cc1I | inactive | – |
| C[C@H]1O[C@H](O[C@H]2[C@H](O)[C@@H](O)[C@@H](O[C@H]3[C@H](O)[C@@H](O)[C@H](O)O[C@@H]3CO)O[C@@H]2CO)[C@H](O)[C@@H](O)[C@@H]1N[C@H]1C=C(CO)[C@@H](O)[C@H](O)[C@H]1O | inactive | – |
| C=CC(C)(O)CC/C=C(\C)CC (centres undefined) | inactive | – |
| O=C(O)c1c(Cl)ccc(Cl)c1Cl | inactive | – |
| CC(C)COC(=O)COc1ccc(Cl)cc1Cl | inactive | – |
| CNC(=O)C(c1ccccc1)c1ccccc1 | inactive | – |
| Cc1nc2ccccc2c(=O)o1 | inactive | – |
| C=C[C@@H](C)CCC=C(C)C | inactive | – |
| c1ccccc1 | inactive | – |
| NC(=O)NNC(N)=O | inactive | – |
| Cc1cc(O)c2c(c1)C(=O)c1cccc(O)c1C2=O | inactive | – |
| O=C(O)c1ccccc1C(=O)OCc1ccccc1 | inactive | – |
| CN(C)CCOCCN(C)CCO | inactive | – |
| CC(C)(CO)[C@@H](O)C(=O)NCCCO | inactive | – |

test system: not listed separately; experiment: qHTS assay to identify small molecule agonists of the AP-1 signaling pathway - cell viability counter screen (AID 1159525); conditions: ME-180 (cervical carcinoma) AP-1-bla cells viability, ATP luminescence, 5 h; series mostly up to 76.8 µM; note: nearly all actives have a fitted effect of over 55% in size
Method in brief: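 Same-well cytotoxicity counter screen of the Tox21 10K library in ME-180 cells. The readout is ATP-dependent luminescence after 5 h compound treatment. Data are normalised to DMSO and tetra n-octyl ammonium bromide controls.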

| SMILES | outcome | viability change, negative = cytotoxic |
| --- | --- | --- |
| NS(=O)(=O)c1ccccc1OC(F)(F)F | inactive | – |
| C[C@@H]1C[C@H]2[C@@H]3C[C@H](F)C4=CC(=O)C=C[C@]4(C)[C@@]3(F)[C@@H](O)C[C@]2(C)[C@@]1(O)C(=O)CO | inactive | – |
| CCOC(=O)CC#N | inactive | – |
| CC(=O)OCC(=O)[C@@]1(O)[C@H](OC(C)=O)C[C@H]2[C@@H]3CCC4=CC(=O)C=C[C@]4(C)[C@@]3(F)[C@@H](O)C[C@@]21C | inactive | – |
| COCCOCCOCCOC | inactive | – |
| C=COCCOCCOC=C | inactive | – |
| BrC/C=C/CBr | – | 1.78% [at 15.8 µM] (inactive) |
| C[N+](C)(C)CC(O)CCl (centres undefined) | inactive | – |
| CCCCCCCCCCCCC | inactive | – |
| CCCCC[Si](OCC)(OCC)OCC | inactive | – |
| C/C=C(\C)C(=O)OCC/C=C\CC | inactive | – |
| CNC(=O)NC | inactive | – |
| CC1CCC(C(C)(C)S)C(=O)C1 (centres undefined) | inactive | – |
| CC(=O)N1CCN(c2ccc(O)cc2)CC1 | inactive | – |
| O=S(=O)(O)CCO | inactive | – |
| FC(F)(F)c1ccc(Cl)cc1Cl | inactive | – |
| CCCCCCCCCCCCCC(=O)OC | inactive | – |
| CCCCOC(=O)C(=O)OCCCC | inactive | – |
| Nc1nc(=O)n([C@@H]2O[C@H](CO)[C@@H](O)[C@@H]2F)cc1I | inactive | – |

| SMILES | outcome | viability change, negative = cytotoxic |
| --- | --- | --- |
| C[C@H]1O[C@H](O[C@H]2[C@H](O)[C@@H](O)[C@@H](O[C@H]3[C@H](O)[C@@H](O)[C@H](O)O[C@@H]3CO)O[C@@H]2CO)[C@H](O)[C@@H](O)[C@@H]1N[C@H]1C=C(CO)[C@@H](O)[C@H](O)[C@H]1O | inactive | – |
| CC(=O)Nc1ccc(C)cc1 | inactive | – |
| C=CC(C)(O)CC/C=C(\C)CC (centres undefined) | inactive | – |
| O=C(O)c1c(Cl)ccc(Cl)c1Cl | inactive | – |
| CC(C)COC(=O)COc1ccc(Cl)cc1Cl | inactive | – |
| CNC(=O)C(c1ccccc1)c1ccccc1 | inactive | – |
| Cc1nc2ccccc2c(=O)o1 | inactive | – |
| C=C[C@@H](C)CCC=C(C)C | inactive | – |
| NC(=O)NC(=O)Cc1ccccc1 | inactive | – |
| Nc1ccc(S(=O)(=O)NC(=O)c2ccccc2)cc1 | inactive | – |
| CC(=O)OCCCc1ccccc1 | inactive | – |
| CCCCCCCCCCCCOC(C)=O | inactive | – |
| c1ccccc1 | inactive | – |
| NC(=O)NNC(N)=O | inactive | – |
| Cc1cc(O)c2c(c1)C(=O)c1cccc(O)c1C2=O | inactive | – |
| O=C(O)c1ccccc1C(=O)OCc1ccccc1 | inactive | – |
| CN(C)CCOCCN(C)CCO | inactive | – |
| CC(C)(CO)[C@@H](O)C(=O)NCCCO | inactive | – |
